# Test results reported in the supplement of paper PMC6555819.
# How the values were obtained:
# Test in all cases: PBM binding z-score (relative to random genomic background probes); higher = stronger binding; sequences stand for … in GC…GCGATTGACAGCGTAGAATGAAGG
# [1] = test system: FXR:RXRa (NR concentration 270 nM, RXRa partner concentration 90 nM)
# How it was run: (§1)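 Ligand-free nuclear receptor dimers were bound for 1 h to custom Agilent 4×180K protein-binding microarrays. Detection used antibodies against each partner (one per run). Binding z-scores rest on regression-normalized fluorescence, with random background probes as the reference.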
# [2] = test system: LXRa:RXRa (NR concentration 270 nM, RXRa partner concentration 90 nM)
# How it was run: as §1
# [3] = test system: LXRa homodimer (NR concentration 270 nM)
# How it was run: as §1
# [4] = test system: LXRb:RXRa (NR concentration 270 nM, RXRa partner concentration 90 nM)
# How it was run: as §1
# [5] = test system: LXRb homodimer (NR concentration 270 nM)
# How it was run: as §1
# [6] = test system: PPARa:RXRa (NR concentration 270 nM, RXRa partner concentration 90 nM)
# How it was run: as §1
# [7] = test system: PPARg:RXRa (NR concentration 180 nM, RXRa partner concentration 90 nM)
# How it was run: as §1
# [8] = test system: PPARg:RXRa 270nM:90nM, anti-RXR (NR concentration 270 nM, RXRa partner concentration 90 nM)
# How it was run: as §1
# [9] = test system: PPARg:RXRa 30nM:10nM, anti-RXR (NR concentration 30 nM, RXRa partner concentration 10 nM)
# How it was run: as §1
# [10] = test system: PPARg:RXRa 90nM:30nM, anti-RXR (NR concentration 90 nM, RXRa partner concentration 30 nM)
# How it was run: as §1
# [11] = test system: PPARg:RXRa DBDmut IVT, anti-RXR (DBD mutation: RXRa K156A/R161A, NR concentration 270 nM, RXRa partner concentration 90 nM)
# How it was run: as §1
# [12] = test system: PPARg:RXRa IVT, anti-PPARg (NR concentration 270 nM, RXRa partner concentration 90 nM)
# How it was run: as §1
# [13] = test system: PPARg DBDmut:RXRa IVT, anti-PPARg (DBD mutation: PPARg1 K132A/R137A, NR concentration 270 nM, RXRa partner concentration 90 nM)
# How it was run: as §1
# [14] = test system: PPARg DBDmut IVT, anti-PPARg (DBD mutation: PPARg1 K132A/R137A, NR concentration 270 nM)
# How it was run: as §1
# [15] = test system: PPARg homodimer (NR concentration 180 nM)
# How it was run: as §1
# [16] = test system: PXR:RXRa (NR concentration 270 nM, RXRa partner concentration 90 nM)
# How it was run: as §1
# [17] = test system: PXR homodimer (NR concentration 270 nM)
# How it was run: as §1
# [18] = test system: RARa:RXR (NR concentration 270 nM, RXRa partner concentration 90 nM)
# How it was run: as §1
# [19] = test system: RARa homodimer (NR concentration 270 nM)
# How it was run: as §1
# [20] = test system: RARb:RXRa (NR concentration 270 nM, RXRa partner concentration 90 nM)
# How it was run: as §1
Sequence,PBM binding z-score [1],PBM binding z-score [2],PBM binding z-score [3],PBM binding z-score [4],PBM binding z-score [5],PBM binding z-score [6],PBM binding z-score [7],PBM binding z-score [8],PBM binding z-score [9],PBM binding z-score [10],PBM binding z-score [11],PBM binding z-score [12],PBM binding z-score [13],PBM binding z-score [14],PBM binding z-score [15],PBM binding z-score [16],PBM binding z-score [17],PBM binding z-score [18],PBM binding z-score [19],PBM binding z-score [20]
ATCTCTAGGTAACAAGCTCAGTGAAAGAGAGGAC,0.331,0.45,-0.0616,-0.105,0.556,0.394,0.682,0.77,0.327,0.644,2.93,2.48,0.643,1.26,0.56,-0.0529,0.34,0.0879,0.837,0.417
CACGAAAGGTCGTGCTCAGGTGAGTATACCAAAC,5.58,4.3,0.166,3.44,0.848,4.88,3.14,3.97,1.14,2.72,1.16,1.86,0.523,0.745,1.9,3.35,0.154,4.28,-0.1,4.13
TCAGACAGTTGAAGGTAACTCAGGTACGCAGTCG,0.761,1.54,0.0812,0.579,-0.363,1,0.579,2.27,3.99,3.4,2.22,0.0381,-0.122,-0.183,0.684,0.701,0.165,0.843,-0.196,0.547
CCGACTGGGGCAGAAAGGTTAGCATACCATCCGG,-0.121,0.018,-0.422,0.0251,-1.09,1.22,1.22,1.7,-0.0378,0.958,1.54,1.41,-0.783,-1.16,-0.251,0.123,-0.44,0.634,0.154,1.43
AGAATGAGGTTATTAAGCTCAGGGAATTGCGGTC,1.57,1.14,-0.316,0.747,-0.299,2.6,0.995,1.26,-0.0679,0.636,2.58,1.95,0.589,0.126,-0.0657,0.757,-0.286,0.948,-0.655,1.09
CCTAATGGGCCAAAAAGGTCATTGATGCCGATAA,3.45,4.14,3.21,4.2,0.435,4.59,2.58,3.36,1.37,2.69,2.24,2.34,-0.601,-0.248,3.03,4.65,2.85,5.08,1.31,3.99
GCAGACAGGTGAAACACAGGTAACTCAGGGTGGC,0.0737,0.312,-0.336,-0.415,-0.7,0.874,0.952,0.125,-0.424,-0.0605,0.926,0.641,-0.0327,-0.651,-0.0531,-0.0674,-0.462,0.56,-0.402,0.685
